The sample as a whole holds a higher share of hits than the screen did.
Pf Dd2 growth – inhibitors of Plasmodium falciparum Dd2 growth; P. falciparum Dd2 growth, SYBR Green, 72 h; Potency, µM (top dose mostly 28.9 µM), without a hit: at the highest dose activity, negative = inhibition, most hits filed as inhibitors; 120,000 tested, 4.3% active; AID 1347417; active = well fitted inhibition curve with a large enough effect;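 note: plate controls were DMSO vehicle for no effect and reference drug for full effect; nearly all actives have a fitted effect of over 65% in size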
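Readout: SYBR Green fluorescence, 485 nm excitation, 535 nm emission, after ~16 h lysis at 37C. Before that, Dd2-infected red cells (2.5% hematocrit) grew 72 h with compound, 29 uM top final concentration.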
An asterisk follows results filed as active; i = inactive; [ ] = another dose, or the depositor's remark. Potency is the fitted concentration of half-maximal effect.

SMILES	Pf Dd2 growth
O=C(c1ccccc1)N1CCC2(C1)C(=NC1CCCCC1)NC(=O)N2c1cc(F)cc(F)c1 (configuration not stated)	9%
N#Cc1ccc(CN2CCCC(c3nc(-c4cccnc4)no3)CCNC(=O)CC2)cc1 (configuration not stated)	4µM*
Cc1ccc2nc(C3CCN(CC4CCCC4)CC3)[nH]c(=O)c2c1	11%[44.1 µM]
COc1cccc(Cn2c(C)c(CNC3CCCCC3)c(C(=O)O)c2C)c1	13%
COc1cc(OC)cc(C(=O)N2CCC(n3cc(-c4nc(C)no4)nn3)C2)c1 (configuration not stated)	i
CCCCNc1sc(S(=O)(=O)CC)nc1S(=O)(=O)c1ccc(C)cc1	11µM*
COCC(=O)N(C1CCOCC1)C1CCN(C(=O)c2ccncc2)CC1	10%
COc1cc(NC(=O)c2cccc(F)c2)ccc1NC(=O)c1cc2ccccc2o1	6%
CCCNC(=O)N1CCC(c2noc(COc3ccc(C)cc3)n2)CC1	8.9µM*
CN(CC1CCOC1)C(=O)c1cccs1 (configuration not stated)	31%[5.79 µM]
Cc1ccccc1CN1CC[C@H](c2nc3ncccc3[nH]2)C1	32µM*
CCOc1cc(=O)n2c(c1C(=O)NC1CCCC1)CCCCC2	14%
Cc1cc(C)n(Cc2cccc(C(=O)N3CCC4(CC3)[C@H](O)C[C@@H]4O)c2)n1	-1%
Cc1noc(-c2cccc(OC3CN(C(=O)NC4CCCCC4)C3)c2)n1	57%[5.79 µM]
Cc1cnc(-c2ccncc2)n1CCNC(=O)CCC1CCCC1	-2%
COCC(=O)N[C@@H]1CN(C(=O)c2ccoc2)CC[C@@H]1c1nc(C)no1	i[5.79 µM]
CCCOc1nccnc1NC1CCN(S(=O)(=O)C2CC2)CC1	33%[5.79 µM]
CC(=O)N1Cc2ccccc2OC2(CCN(C(=O)Cc3ccc(O)cc3)CC2)C1	89%
CCN(CC)C(=O)c1sc2c(c1C)c(=O)n(CCc1ccccc1)c(=O)n2Cc1cccc(Cl)c1	-18%
COc1ccc(CCNC(=O)c2cc3c(N4CCCC4)nc(C)cn3n2)cc1OC	i
Cn1cc(C(=O)N2CC(Oc3ccc(-c4nc(-c5ccccc5)no4)cc3)C2)cn1	25%[5.79 µM]
Cc1ccc(N2Cc3c(NC4CCCC4)ncnc3N(C)CC2=O)cc1	-13%
CCN(CCO)C(=O)[C@H]1C[C@@](CC)(C(=O)O)N(C)[C@H]1c1ccc(OC)cc1	2%
COc1ccc(-c2nc3n(n2)C(c2ccc(O)cc2)C(C(=O)Nc2cccnc2)=C(C)N3)cc1OC (configuration not stated)	-5%
O=C(c1cc(F)ccc1F)N1CCCC(Cc2noc(-c3ccccc3)n2)C1 (configuration not stated)	19%
SMILES	Pf Dd2 growth
CCOCC(=O)N1C[C@@H]2CCCN3CCC[C@@H]([C@H]23)[C@H]1CCCC(=O)Nc1ccccc1	-14%
CN(CC1CCOC1)C(=O)Nc1ccc(F)cc1 (configuration not stated)	i[5.79 µM]
COCC(=O)NC[C@@H]1C=C(C)[C@H](Cc2nc3ccccc3[nH]2)C[C@H]1C(C)C	i
COc1ccc(C)cc1NS(=O)(=O)c1cc2c3c(c1)CC(=O)N3CCC2	19%
Fc1cccc(CN2CCC(Cc3nc(-c4ccccc4)n[nH]3)C2)c1 (configuration not stated)	3.5µM*
O=C(CCCc1ccccc1)N1CCC2(CC1)CC(N(Cc1ccccc1)C1CC1)CCO2 (configuration not stated)	i
CC(=O)NCC(=O)N1CCCC(n2cc(-c3nc(-c4ccccc4)no3)nn2)C1 (configuration not stated)	i
Cc1ccc(C)c(S(=O)(=O)c2cn(C)c3cc(F)c(F)cc3c2=O)c1	10%
O=C(CC1=CCCCC1)NC1CCc2n[nH]c(=O)n2CC1 (configuration not stated)	i
CCOc1ccccc1NC(=O)Cn1c(=O)n(Cc2ccccc2)c(=O)c2c3c(sc21)CN(C(C)=O)CC3	-21%
COCCNC(=O)c1ccc2c(c1)N(C)C(CC(=O)N1CCC(O)CC1)CO2 (configuration not stated)	-16%
CCC(=O)N1Cc2ccccc2CC2(CCN(CC3CCNC3)C2)C1 (configuration not stated)	9%
COc1ccc(Cn2c(C(=O)O)c(CNC3CCCC3)c3ccc(C)cc32)cc1	61%
CCCn1c(C)cnc1C1CCN(S(=O)(=O)c2cc(OC)ccc2OC)C1 (configuration not stated)	3.5µM*
COCCc1noc(CNC(=O)C2COc3ccccc3C2)n1 (configuration not stated)	-7%
Cc1ccc(OCCSc2nc3ccc(NC(=O)COc4ccc(F)cc4)cc3s2)cc1	19%
COc1ccccc1N1CCN([C@@H]2[C@H](O)[C@H](CO)O[C@@H]2CN)CC1	31%
Cc1ccc2nc(CN(C)C(=O)c3ccc(C)c(N4CCNC4=O)c3)[nH]c2c1	-1%
Cc1cn2nnc(C(=O)NCCC3=CCCCC3)c2c(=O)[nH]1	10µM*
COCC(=O)Nc1nc2c(s1)C[C@]1(C)CC[C@@H]3[C@H](OC(=O)[C@H]3C)[C@H]1[C@@H]2C	-4%[44.1 µM]
CCC1CCCCN1CCCNC(=O)CCc1cc2cc(OC)ccc2[nH]c1=O (configuration not stated)	-20%
O=C(c1cccs1)N1CC[C@@H]2[C@@H](CCC(=O)N2CCc2cnc[nH]2)C1	-5%
CCOC(=O)C1=CN(CC(=O)Nc2ccc(C)c(C)c2)S(=O)(=O)N=C1C	27%
O=c1ccc(-c2cc(-c3cccc(C(F)(F)F)c3)cn3cncc23)c[nH]1	i
CC(C)c1noc(-c2cn(C3CCN(C(=O)c4ccoc4)CC3)nn2)n1	-6%
SMILES	Pf Dd2 growth
Cc1ccc(-c2[nH]c3ccccc3c2SCCNC(=O)c2ccc(S(=O)(=O)N3CCOCC3)cc2)cc1	10µM*
CC(=O)Nc1ccc(C(=O)N2CCC3(CC2)N=C(c2cccc(Br)c2)NO3)cc1	11µM*
CC1=Nc2cc(C(=O)NC3CCCC3)ccc2Sc2ccc(Cl)cc21	11µM*
COc1cccc(NS(=O)(=O)c2ccc3[nH]c4c(c3c2)CCCCCC4)c1	-27%
COc1ccc(-c2nc(C3CC3)nc3c2CCN(Cc2cc(C)on2)CC3)cc1	2.5µM*
Cc1nn(-c2ccccc2)c(=O)n1CC(=O)NCC1OCCc2ccccc21 (configuration not stated)	7%
Cc1ccc(-n2nnnc2CNC(=O)c2ccccc2S(C)(=O)=O)cc1C	i
COc1cc(OC)c(NC(=O)c2cn(C)c(=O)c3cc(OC)c(OC)cc23)cc1Cl	15%
CCCN1CCN(CCCNC(=O)c2cc3c(=O)[nH]c4ccccc4c3s2)CC1	13µM*
Cc1cccc(C)c1NC(=O)c1ccc2c(c1)nnn2C1CCCC1	10%
CCOC(=O)c1ccc(NC(=O)Cn2cccc2-c2nc(-c3ccc(OC)c(F)c3)no2)cc1	40%
Cc1ccc(C)c(NC(=O)CSc2nc(-c3ccccc3)c(C#N)c(=O)[nH]2)c1	21%
Cc1cccc(OCC(=O)Nc2nc3c(s2)CC(C(C)(C)C)CC3)c1C (configuration not stated)	16%

Screening data from PubChem BioAssay.
